Source: PubChem BioAssay (National Center for Advancing Translational Sciences (NCATS))
This is a sample that favours compounds with a hit; in the whole collection about 3.3% have one here.
Sm TGR inh – blocks Schistosoma mansoni thioredoxin glutathione reductase | Q962Y6 | purified TGR, DTNB reduction, TNB absorbance 405 nm | Potency, µM (series often up to 114 µM), hits mostly inhibitors | 360,000 tested, 3% active; further: nearly all actives have a fitted effect of over 60% in size
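TGR 20 nM + NADPH 100 uM (dispensed conc.), cpd preinc 15 min RT; start with NADPH (500 uM addition) then DTNB (15 mM addition). Kinetic TNB absorbance, 405 nm filter. Four-parameter Hill fit across titration.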
AmpC inh detg – AmpC beta-lactamase inhibition with detergent present | P00811 | AmpC hydrolysis of nitrocefin, absorbance 480 nm, 0.01% Triton | Potency, µM (series often up to 114 µM), hits mostly inhibitors | 370,000 tested, 0.041% active; further: nearly all actives have a fitted effect of over 25% in size
Target sequence (P00811 whole entry, looked up): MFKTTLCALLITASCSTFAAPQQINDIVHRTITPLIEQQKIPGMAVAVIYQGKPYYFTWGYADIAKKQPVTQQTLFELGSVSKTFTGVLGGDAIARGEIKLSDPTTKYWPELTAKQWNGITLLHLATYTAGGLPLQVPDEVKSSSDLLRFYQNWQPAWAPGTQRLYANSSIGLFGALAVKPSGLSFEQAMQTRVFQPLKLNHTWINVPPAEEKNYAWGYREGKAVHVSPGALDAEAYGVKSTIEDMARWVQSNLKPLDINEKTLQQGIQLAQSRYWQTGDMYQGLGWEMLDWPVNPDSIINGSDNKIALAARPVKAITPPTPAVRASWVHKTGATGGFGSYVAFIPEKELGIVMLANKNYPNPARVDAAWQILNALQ
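AmpC (5.3 nM in the dispensed reagent) in 20 mM phosphate pH 7.0 with 0.01% (detergent screen) or 0.0001% Triton X-100 was preincubated with compounds for 15 min at room temperature. Nitrocefin was then added from an 800 uM solution, and hydrolysis was followed at 480 nm.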
AmpC inh no detg – blocks E. coli AmpC beta-lactamase in detergent-free assay. P00811. AmpC nitrocefin hydrolysis, absorbance 480 nm, 0.0001% Triton. Potency, µM (highest dose often 57.1 µM), most hits filed as inhibitors. 330,000 tested, 0.52% active. AID 485341; further: nearly all actives have a fitted effect of over 20% in size
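AmpC (5.3 nM in the dispensed reagent) in 20 mM phosphate pH 7.0 with 0.01% (detergent screen) or 0.0001% Triton X-100 was preincubated with compounds for 15 min at room temperature. Nitrocefin was then added from an 800 uM solution, and hydrolysis was followed at 480 nm.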
Large screens that a line does not name were inactive. The call rests on the fitted dose curve; in most records, active means well fitted curve in the direction sought with a large enough effect; inconclusive means small, poorly fitted or top-dose-only effect, or another doubt; inactive means no such curve, though single readings can be large; an effect the other way counts as inactive or inconclusive.

COc1cc(C2C3=C(CCCC3=O)Nc3c2c(C)nn3-c2cccc(C)c2)cc(OC)c1O (configuration not stated)	Sm TGR inh 40µM
Cc1nc2ccc(NC(=O)NCCCO)cc2s1	AmpC inh detg inconclusive
Cc1nc2cc(NC(=O)N3CCN(c4ccccn4)CC3)ccc2o1	none (no result: AmpC inh no detg)
COc1ccc(OC)c(NC(=O)CCNS(=O)(=O)c2cccc3nonc23)c1	none
O=C(O[C@@H]1OC2COC(=O)c3cc(O)c(O)c(O)c3-c3c(cc(O)c(O)c3O)C(=O)O[C@@H]([C@H]1O)[C@@H]2O)c1cc(O)c(O)c(O)c1	Sm TGR inh 28µM
O=C(COC(=O)CCc1nc2ccccc2c(=O)[nH]1)Nc1ccccc1OC(F)F	none
CCN1CCc2nc(N)oc2CC1	Sm TGR inh 5.62µM
Cc1ccc(NC(=O)C2COc3ccccc3O2)cc1 (configuration not stated)	none
CSCCC1NC(=O)N(CC(=O)N2CCc3ccccc3C2)C1=O (configuration not stated)	AmpC inh detg inconclusive
CCc1ccc2[nH]c(=O)c(CN(Cc3ccccc3)Cc3nnnn3Cc3ccco3)cc2c1	Sm TGR inh inconclusive
CC(=O)N(C)c1ccc(NCc2cc(=O)oc3cc(C)c(O)cc23)cc1	none
Oc1ccccc1CNc1cccc2cccnc12	none
Cc1nc2nc(SCC(=O)NCc3ccccc3)nn2c(C)c1Cc1ccccc1	none (no result: AmpC inh no detg)
COc1cc(C2C(C#N)=C(N)Oc3cc(C)n(CC4CCCO4)c(=O)c32)cc2c1OCO2 (configuration not stated)	Sm TGR inh 45µM
Cc1cccc(NC(c2ccccc2F)c2ccc3ccc(C)nc3c2O)n1 (configuration not stated)	Sm TGR inh 5µM (no result: AmpC inh no detg)
CCOc1ccc(S(=O)(=O)NCC(c2ccco2)S(=O)(=O)c2ccc(C)cc2)cc1 (configuration not stated)	Sm TGR inh 0.32µM (no result: AmpC inh no detg)
CCN1C(=O)/C(=C/c2ccc3c(c2)CCN3CCCCl)C(=O)NC1=S	Sm TGR inh 8.9µM
Cc1ccc(NC(=O)CCNC(=O)c2ccc(Cl)cc2)nc1	none
N#Cc1c(-c2ccco2)cc(C2CC2)nc1N	Sm TGR inh 10µM
N#CCC(=O)N/N=C/c1cc([N+](=O)[O-])ccc1N1CCCC1	AmpC inh detg inconclusive
CC(=O)n1cc([C@H]2C=C(C(=O)NCc3ccccc3)O[C@@H](OCCCCO)C2)c2ccccc21	Sm TGR inh inconclusive
CC(=O)NC(c1ccc2ccccc2c1)c1ccc2cccnc2c1O (configuration not stated)	AmpC inh detg inconclusive
COc1ccccc1-c1cn[nH]c1-c1ccc(OCc2ccc([N+](=O)[O-])cc2)cc1O	AmpC inh detg inconclusive
Cc1ccc(CN2CCNC(=O)C2CC(=O)O)o1 (configuration not stated)	Sm TGR inh 45µM, AmpC inh detg inconclusive
Cc1cccc(Nc2c3c(nc4nncn24)CCC3)c1C	Sm TGR inh 39.8µM (no result: AmpC inh no detg)
COc1ccc2c(c1)CC1(CN2C)C(=O)NC(=O)N(c2ccc(C)cc2)C1=O (configuration not stated)	Sm TGR inh 50µM, AmpC inh detg inconclusive
COc1ccc(OC(=O)c2nc(SCc3ccccc3F)ncc2Cl)cc1	none (no result: AmpC inh no detg)
O=C(CNC(=O)c1cccs1)Nc1ccc(N2CCOCC2)cc1	none
CN(C)S(=O)(=O)c1ccc(C(=O)NCC(C)(C)CN=C2NS(=O)(=O)c3ccccc32)cc1	AmpC inh detg inconclusive
O=C(NCCc1c[nH]c2ccccc12)c1ccc2c(c1)OCO2	none
CCOc1cccc(/C(O)=C2/C(=O)C(=O)N(CCN3CCOCC3)C2c2cccnc2)c1 (configuration not stated)	none
CN(C)C(=O)c1ccc(OCC(F)(F)F)nc1	none
Cc1ccccc1S(=O)(=O)Cc1ccc(C(=O)NC(C)c2ccccc2)o1 (configuration not stated)	AmpC inh detg inconclusive
CCOC(=O)c1cc2c(=O)n3ccccc3nc2n(Cc2ccco2)c1=NC(=O)c1c(F)cccc1Cl	Sm TGR inh 4µM (no result: AmpC inh no detg)
CCC(OC(=O)CC1Sc2ccccc2NC1=O)C(=O)NCC1CCCO1 (configuration not stated)	Sm TGR inh 25µM
CCCC[n+]1ccn(C2=C([O-])c3ccccc3C(=O)/C2=N\S(=O)(=O)c2ccccc2)c1	none
CC(=O)c1cccc(NC(=O)CSc2nnc(C(C)N(C)C)n2-c2ccc(F)cc2)c1 (configuration not stated)	none
CN(CC(=O)Nc1ccc(F)cc1[N+](=O)[O-])C1CCS(=O)(=O)C1 (configuration not stated)	none (no result: Sm TGR inh, AmpC inh detg)
CCS(=O)(=O)Nc1cccc(C2=NN(C(=O)c3ccco3)C(c3ccco3)C2)c1 (configuration not stated)	Sm TGR inh 50.1µM
O=C(c1ccco1)N(CCC(c1ccccc1)c1ccco1)Cc1ccccc1 (configuration not stated)	Sm TGR inh 50µM
Cc1ccccc1OCc1ccc(C(=O)N2CC(C)OC(C)C2)o1 (configuration not stated)	none
Cc1oc(-c2ccccc2F)nc1CS(=O)CC(=O)NCc1ccccn1 (configuration not stated)	none
O=C(Nc1ccccc1OC(F)F)c1ccc(-n2cncn2)c([N+](=O)[O-])c1	AmpC inh detg inconclusive
COC(=O)CC(NC(=O)CN1CCN(c2ccc(F)cc2)CC1)c1cccc(F)c1 (configuration not stated)	none
Cc1ccc(S(=O)(=O)N2CCN(CCC#N)CC2)cc1	none
O=S(=O)(Nc1ccc(-c2ccc(N3CCCCCC3)nn2)cc1)c1ccc(C(F)(F)F)cc1	none (no result: AmpC inh no detg)
COc1ccccc1N1CCN(C(=O)Cn2cnc3onc(-c4ccc(F)cc4)c3c2=O)CC1	none (no result: AmpC inh no detg)
COC(=O)c1cc2oc3ccccc3c2n1Cc1ccccc1Cl	none (no result: AmpC inh no detg)
CC(C)Cc1ccc(C(C)C(N)=NCCc2ccccc2)cc1 (configuration not stated)	none
Cc1cc(C)n(CCC(=O)N2CCc3ccccc32)n1	AmpC inh detg inconclusive
CCc1cc2c(=O)c(-c3ccc4c(c3)OCO4)coc2c(CN(C)C)c1O	AmpC inh no detg 25µM
O=C(CNC(=O)c1ccccc1Cl)N/N=C/C=C/c1ccccc1	none
O=C1NC(=O)N(Cc2ccccc2Cl)C(=O)/C1=C/c1cccs1	AmpC inh no detg 20µM
O=C(Cn1cc(S(=O)(=O)Cc2cccc(Cl)c2)c2ccccc21)NCCc1ccccc1	none (no result: AmpC inh no detg)
O=C(Nn1cnnc1)c1ccccc1Cl	none
Cc1cccc(-n2ccnc2CN2CCN(C3CCCC3)C(CCO)C2)c1 (configuration not stated)	Sm TGR inh inconclusive
CC(C)(C)CN1CCNC(=O)C1CC(=O)N1CCOc2ccccc2C1 (configuration not stated)	Sm TGR inh 39.8µM
CN(C)/C=C/C(=O)c1ccncc1	none
O=C(CCN1CCc2ccccc2C(c2ccccc2)C1)c1ccc2c(c1)OCCO2 (configuration not stated)	Sm TGR inh 0.56µM
CC(C)(C)c1ccc(Oc2ccc(N)cn2)cc1	Sm TGR inh 13µM
Cc1ccc(NC(=O)CCS(=O)(=O)c2cc(Br)cc3c2N(C(=O)C2CC2)CC3)cc1	none (no result: AmpC inh no detg)
Cc1ccccc1NC(=O)Cn1nnc(S(=O)(=O)c2ccc(C(C)(C)C)cc2)c1N	AmpC inh detg inconclusive
